Bioassay records (PubChem)
MRP1 act: MRP-1 activation; 140,000 compounds, 0.61% hits; AID 799; viability increase, % at 10 µM; H69AR cells + doxorubicin, viability rescue, CellTiter-Glo;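 active = viability gain under doxorubicin at or above a set limit, the compound median plus 3 SD, cut at about 4.7% in these data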;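 also: MRP-1 overexpressing cells given doxorubicin 25 µM after compound pretreatment; 18-22 h compound pretreatment then 72 h with doxorubicin before readout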
CYP2C9 act: activators of human CYP2C9 | recombinant CYP2C9, luciferin-H conversion, luminescence; stronger effect = higher value; factor 1 = untreated enzyme, 0 = blocked | 96,000 compounds, 1.4% hits | P11712 | AID 1024 | activation factor at 5 µM;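 active = activation factor of 2 or more for CYP2C9 at a 5 µM dose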
Target sequence (P11712 whole entry, looked up): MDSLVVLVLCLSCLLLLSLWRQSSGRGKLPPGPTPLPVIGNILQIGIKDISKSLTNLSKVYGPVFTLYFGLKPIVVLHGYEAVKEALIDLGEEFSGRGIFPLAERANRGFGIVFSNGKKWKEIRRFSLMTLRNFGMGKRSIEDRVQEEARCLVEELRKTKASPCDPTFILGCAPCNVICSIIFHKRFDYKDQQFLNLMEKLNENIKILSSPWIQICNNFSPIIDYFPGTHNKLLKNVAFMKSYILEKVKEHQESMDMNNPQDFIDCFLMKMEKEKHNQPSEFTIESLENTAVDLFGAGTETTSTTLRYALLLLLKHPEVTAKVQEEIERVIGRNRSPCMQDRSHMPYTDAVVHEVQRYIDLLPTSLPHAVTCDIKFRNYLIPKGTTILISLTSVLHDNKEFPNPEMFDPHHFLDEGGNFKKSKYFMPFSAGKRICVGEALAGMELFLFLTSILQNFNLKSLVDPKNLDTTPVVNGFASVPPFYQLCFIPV
CYP2C19 inhib: human CYP2C19 inhibition; 96,000 compounds, 21% hits; inhibition, % at 5 µM; CYP2C19 Supersomes, luciferin-H EGE luminescence, 30 min; P33261;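 active = CYP2C19 inhibition above a set limit at 5 µM in the primary screen, cut at about 50% in these data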
CYP2C9 inh: human CYP2C9 inhibition; CYP2C9 Supersomes, luciferin-H conversion, luminescence; inhibition, % at 5 µM; 96,000 compounds, 20% hits; AID 777;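 active = blocking of liver enzyme CYP2C9 beyond about 50% at 5 µM, limit read from the data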
MRP reversal: compounds reversing MRP-mediated drug resistance | differential viability (reversal), % at 10 µM | AID 602 | 85,000 compounds, 0.04% hits | H69AR cells + 2 uM doxorubicin, CellTiter-Glo, 72 h;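 active = viability drop by adding the cancer drug above about 55%, with treated viability meeting a 40% cutoff, limit read from the data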;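 also: larger differential means the compound sensitizes cells more to doxorubicin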
CYP2C19 activ: cytochrome P450 2C19 (human) activation | P33261 | recombinant CYP2C19, luciferin-H EGE luminescence; stronger effect = higher value; 0 = fully inhibited enzyme, 1 = untreated enzyme | activation factor at 5 µM | 96,000 tested, under 10 active | AID 1025;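 active = activation factor of at least 2 at 5 µM in the primary screen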
Each line names hits and unclear results; the compound was inactive in the other large screens. In the library only some 21% were active in any assay of this set; here they are far more common.

COc1ccccc1/C=N\N=C(\N)c1ccccn1	none (no result: CYP2C9 act, CYP2C19 inhib, CYP2C9 inh, MRP reversal, CYP2C19 activ)
COc1ccc(C(=O)Nc2nc3c(s2)CCCC3)cc1S(=O)(=O)N1CCCc2ccccc21	none (no result: CYP2C9 act, CYP2C19 inhib, CYP2C9 inh, MRP reversal, CYP2C19 activ)
COc1cccc(NC(=O)Cn2nc(Cc3cccnc3)c3ccccc3c2=O)c1	CYP2C9 inh 59
CC(=O)Nc1ccc(OC(F)(F)C(F)C(F)(F)F)c(NC(C)=O)c1 (configuration not stated)	none
CCn1cc(C(=O)OCC(=O)Nc2cccc(S(=O)(=O)N3CCOCC3)c2)c(=O)c2ccc(C)nc21	CYP2C9 inh 67 (no result: MRP reversal)
CN1C(=O)C(O)(C2COC(C)(C)CC2=O)c2cc(Br)ccc21 (configuration not stated)	CYP2C19 inhib 54.5
CC(C)Oc1ccc(CNC2CCOC(C)(C)C2)cc1 (configuration not stated)	none
CS(=O)(=O)N(CC(=O)N1CCN(Cc2ccc3c(c2)OCO3)CC1)Cc1ccc(Cl)cc1	CYP2C9 inh 61.6
Cc1cc(C)cc(C(=O)OCC(=O)NCC(F)(F)F)c1	none (no result: CYP2C9 act, CYP2C19 inhib, CYP2C9 inh, MRP reversal, CYP2C19 activ)
COc1ccc2nc(/N=C(\N)NC(=O)N3c4ccccc4Sc4ccccc43)nc(C)c2c1	none (no result: CYP2C9 act, CYP2C19 inhib, CYP2C9 inh, MRP reversal, CYP2C19 activ)
CCOC(=O)C1=NN(c2ccccc2)C2=NC(C)=C(C(=O)OC)C(c3ccc(C)cc3)N12 (configuration not stated)	none (no result: CYP2C9 act, CYP2C19 inhib, CYP2C9 inh, MRP reversal, CYP2C19 activ)
CCC(Oc1ccccc1)C(=O)O/N=C(\N)c1ccc(OC)c(OC)c1 (configuration not stated)	none (no result: CYP2C9 act, CYP2C19 inhib, CYP2C9 inh, MRP reversal, CYP2C19 activ)
O=C(CSc1nnc(-c2ccccc2)n1Cc1ccco1)Nc1ccc2c(c1)OCCO2	CYP2C19 inhib 56, CYP2C9 inh 55
Cc1ccc(NCc2nnc(SCC(=O)NCc3ccco3)n2CC2CCCO2)cc1Cl (configuration not stated)	CYP2C9 inh 56
Cc1nn(-c2ccc(Cl)c(Cl)c2Cl)c(=O)c2ccccc12	CYP2C19 inhib 71, CYP2C9 inh 54
N#Cc1ccc(OCC(=O)N/N=C2/CC(c3ccccc3)Oc3ccccc32)cc1 (configuration not stated)	none (no result: CYP2C9 act, CYP2C19 inhib, CYP2C9 inh, MRP reversal, CYP2C19 activ)
COc1ccc(C2=NOC(CN3C(=O)c4ccccc4S3(=O)=O)C2)cc1 (configuration not stated)	CYP2C19 inhib 76, CYP2C9 inh 89
CCNc1ccc(Br)cc(C(=O)/C=C/c2ccc(Cl)cc2Cl)c1=O	none (no result: CYP2C9 act, CYP2C19 inhib, CYP2C9 inh, CYP2C19 activ)
O=C(NCc1ccc2c(c1)OCO2)c1ccc2snnc2c1	CYP2C19 inhib 66, CYP2C9 inh 65
CCn1cc(Br)c(C(=O)N(C)Cc2ccccc2)n1	CYP2C19 inhib 92
COc1ccc(CCC(=O)N2c3ccccc3CC2C)cc1 (configuration not stated)	CYP2C19 inhib 96.3, CYP2C9 inh 56.8
CCOc1cc(C(=S)N2CCCCC2)ccc1OS(=O)(=O)c1ccc(Cl)cc1	CYP2C19 inhib 71.5, CYP2C9 inh 80.6 (no result: MRP reversal)
CCOc1ccc(-c2[nH]ncc2Oc2cccc(OC)c2)c(O)c1	CYP2C19 inhib 99, CYP2C9 inh 100
O=C(NCc1ccco1)c1ccc2snnc2c1	none (no result: CYP2C9 act, CYP2C19 inhib, CYP2C9 inh, MRP reversal, CYP2C19 activ)
Cn1c(Cc2cccs2)nnc1SC/C=C/c1ccccc1	none (no result: CYP2C9 act, CYP2C19 inhib, CYP2C9 inh, CYP2C19 activ)
O=C(CCC1CCCCC1)N1CCN(Cc2ccc3c(c2)OCO3)CC1	CYP2C19 inhib 91.4, CYP2C9 inh 86.8
Cc1ccc(NC(=O)CCSc2nnc3ccccn23)cc1	CYP2C19 inhib 55
O=c1c2c(-c3ccccc3)csc2ncn1/N=C/c1c2ccccc2cc2ccccc12	CYP2C9 inh 85 (no result: MRP reversal)
Cc1nnc(NC(=O)CSc2cn(CCNC(=O)c3ccccc3)c3ccccc23)s1	none
COC(=O)Cn1cc(C#N)c2ccccc21	none (no result: CYP2C9 act, CYP2C19 inhib, CYP2C9 inh, CYP2C19 activ)
O=S(=O)(Nc1nc2ccccc2s1)c1ccc(Cl)s1	CYP2C19 inhib 65.4, CYP2C9 inh 95.4
CC1=CC(C)(C)N2C(=O)C3(C(C#N)=C(N)OC4=C3C(=O)CC(C)(C)C4)c3cccc1c32 (configuration not stated)	none
OC(CNc1ccccc1)COc1ccc(OCC(O)CNc2ccccc2)cc1 (configuration not stated)	CYP2C9 inh 67 (no result: MRP reversal)
CN(C)S(=O)(=O)c1ccc(Oc2ccccc2)cc1	CYP2C9 inh 58
OC1(c2cccc(C(F)(F)F)c2)CCN(Cc2nnnn2CCc2ccccc2)CC1	none (no result: CYP2C9 act, CYP2C19 inhib, CYP2C9 inh, CYP2C19 activ)
COc1cc(CNC2CCC(C)C2)cc(OC)c1 (configuration not stated)	CYP2C19 inhib 62
N#Cc1ccc(Cn2c(=O)c(C#N)c3n(c2=O)CCC3)cc1	CYP2C19 inhib 89
CCCCCn1c(CCC(=O)Oc2ccccc2OC)nc2c1c(=O)[nH]c(=O)n2CCCC	none
CC(C)c1nc(SCC(=O)Nc2nc3c(s2)CCCC3)c2ccccc2n1	none (no result: MRP reversal)
COCc1c(C(=O)OCC(=O)NCCN2C(=O)CSC2=O)oc2ccccc12	none (no result: CYP2C9 act, CYP2C19 inhib, CYP2C9 inh, MRP reversal, CYP2C19 activ)
O=C(Nc1ccc(S(=O)(=O)N2CCCCCC2)cc1)c1ccc(Br)o1	none
CCN=C1SC(CC(=O)NCCc2ccc(OC)cc2)C(=O)N1CC (configuration not stated)	CYP2C9 inh 51 (no result: MRP reversal)
Cc1cc2ccccc2n2c(SCC(=O)N3CCc4ccccc4C3)nnc12	none (no result: CYP2C9 act, CYP2C19 inhib, CYP2C9 inh, CYP2C19 activ)
CSc1nnc(-c2cc[n+](C)cc2)n1CCO	none (no result: CYP2C9 act, CYP2C19 inhib, CYP2C9 inh, MRP reversal, CYP2C19 activ)
Cc1ccc(-c2nc3cc(NS(=O)(=O)c4ccc(C)cc4)ccc3o2)cc1	CYP2C19 inhib 99, CYP2C9 inh 100
Cc1cccc(-n2c(C)cc(/C=C3\C(=N)N4N=C(CC(C)C)SC4=NC3=O)c2C)c1	none (no result: CYP2C9 act, CYP2C19 inhib, CYP2C9 inh, MRP reversal, CYP2C19 activ)
COC(=O)/C(=C/c1c[nH]c2ccccc12)[N+](=O)[O-]	none (no result: MRP reversal)
O=c1c2ccccc2c(/C=N/n2cnnc2)c(O)n1-c1ccccc1	CYP2C9 inh 61
COc1ccc(NC(=O)CN(c2ccc(C)cc2)S(C)(=O)=O)c(OC)c1	CYP2C19 inhib 78, CYP2C9 inh 98
Cc1cc2nc(/N=C(\N)NC(=O)N3c4ccccc4Sc4ccccc43)nc(C)c2cc1C	MRP1 act 12 (no result: CYP2C9 act, CYP2C19 inhib, CYP2C9 inh, MRP reversal, CYP2C19 activ)
CCOC(=O)c1sc(=S)n(C)c1NC(=O)c1ccccc1C	none (no result: CYP2C9 act, CYP2C19 inhib, CYP2C9 inh, MRP reversal, CYP2C19 activ)
Cc1cc(=O)oc(C)c1C(=O)N[C@@H]1CCCCNC1=O	none
Cc1cc(C(=O)CSc2n[nH]c(N)n2)c(C)n1-c1ccccc1	CYP2C19 inhib 87, CYP2C9 inh 58 (no result: MRP reversal)
CCOC(=O)CC1=C(C(=O)OCC)C(c2cccs2)C(C#N)=C(N)O1 (configuration not stated)	CYP2C19 inhib 78
Nc1ccc(-c2nc3ccccc3[nH]2)cc1	none
CCCOc1cc(C)c(S(=O)(=O)NCCOC)cc1C	none
Cc1c(C2C(C#N)=C(N)N(c3ccccc3C#N)C3=C2C(=O)CCC3)cnn1C (configuration not stated)	none (no result: CYP2C9 act, CYP2C19 inhib, CYP2C9 inh, MRP reversal, CYP2C19 activ)
OC1(c2ccccc2)CN(c2ccccc2)C2=[N+]1CCS2 (configuration not stated)	none (no result: CYP2C9 act, CYP2C19 inhib, CYP2C9 inh, MRP reversal, CYP2C19 activ)
